Source: PubChem
PNC assembly inh: blocks assembly of the perinucleolar compartment; PC3M PTB-GFP, PNC prevalence imaging, 16 h; active compounds read low; activity change (PNC), negative = inhibition, % at 10 µM; 140,000 compounds, 3.1% hits; AID 2417;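 active = readout at or below -70, meaning at least 70% loss of cells showing the perinucleolar compartment, a nuclear body marking cancer cells; inconclusive = readout between -30 and a set limit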;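 note: plate controls were DMSO wells for no effect and camptothecin positive control wells for full effect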
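Compounds are pinned in duplicate onto adhered PC3M cells stably expressing GFP-tagged PTB and incubated 16 h at 37 C. Cells are then fixed, nuclei stained with Hoechst, and PNC-positive cells counted.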
HTT aggregate: reduces HttQ103-GFP aggregates in PC12 cells; PC12 HttQ103-GFP aggregates, Acumen cytometry, 40 h; Potency, µM (highest dose often 46.1 µM), inactives show top-dose activity change, negative = inhibition, actives largely listed as inhibitors; 220,000 compounds, 1.1% hits; AID 1688; note: potency is the fitted concentration of half-maximal effect; % is set by controls: 0 for no effect and ±100 for the full control effect; nearly all actives have a fitted effect of over 60% in size
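PC12 cells stably carrying ecdysone-inducible HTT exon 1 Q103–GFP were induced with tebufenozide (100 nM final) and treated with library compounds in titration. GFP aggregates in lysates were counted by laser scanning cytometry.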
CBFb-RUNX1 inh: blocks binding between human CBF-beta and RUNX1; Potency, µM (series often up to 59.8 µM), for inactives: top-dose activity, negative = inhibition, hits mostly inhibitors; AlphaScreen CBFb-His/RUNX1-biotin binding, biochemical; 230,000 tested, under 10 active; Q01196+Q13951; note: % of control where 0% means no effect
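AlphaScreen proximity signal reports loss of binding between His-tagged CBF-beta and biotin-labelled RUNX1, each at 30 nM. Proteins are pre-associated for 20 minutes, compounds added for 15 minutes, then beads for 90 minutes, all at ambient temperature.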
ALDH1A1 block: blocks purified human ALDH1A1 activity; P00352; Purified ALDH1A1, NADH fluorescence, propionaldehyde substrate; Potency, µM (top dose mostly 75.3 µM), for inactives: top-dose activity, negative = inhibition, hits mostly inhibitors; 220,000 compounds, 7.3% hits; active = well fitted inhibition curve with a large enough effect, not every such curve was filed as active; inconclusive = small, poorly fitted or top-dose-only effect, or another doubt; inactive = no such curve, though single readings can be large or run the other way;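 note: potency is the fitted concentration of half-maximal effect; plate controls were no enzyme wells and a reference inhibitor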
HTT cytoprotect: cytoprotection in Huntington HTT-Q103 PC12 cell model; Potency, µM (highest dose often 56.4 µM), inactives show cytoprotection (ATP increase), actives largely listed as activators; 230,000 compounds, 0.14% hits; PC12 HTT-Q103 induced, cytoprotection, ATP luminescence, 40 h; note: potency is the fitted concentration of half-maximal effect; % of control where 0% means no effect; nearly all actives have a fitted effect of over 45% in size
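Cells were plated at 1500 per well in phenol red-free DMEM with 5% equine and 5% calf serum. Tebufenozide (100 nM final) and compounds were added, then ATPlite reagent, and luminescence was read.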
HPGD block: inhibitors of human 15-hydroxyprostaglandin dehydrogenase (HPGD); P15428; purified HPGD, NADH fluorescence kinetic, PGE2 substrate; Potency, µM, for inactives: at the top dose activity change, negative = inhibition, hits mostly inhibitors; 150,000 compounds, 4.3% hits; active = well fitted inhibition curve with a large enough effect, not every such curve was filed as active; inconclusive = small, poorly fitted or top-dose-only effect, or another doubt; inactive = no such curve, though single readings can be large or run the other way; note: potency is the fitted concentration of half-maximal effect; % is set by controls: 0 for no effect and ±100 for the full control effect
Target sequence (P15428 whole entry, looked up): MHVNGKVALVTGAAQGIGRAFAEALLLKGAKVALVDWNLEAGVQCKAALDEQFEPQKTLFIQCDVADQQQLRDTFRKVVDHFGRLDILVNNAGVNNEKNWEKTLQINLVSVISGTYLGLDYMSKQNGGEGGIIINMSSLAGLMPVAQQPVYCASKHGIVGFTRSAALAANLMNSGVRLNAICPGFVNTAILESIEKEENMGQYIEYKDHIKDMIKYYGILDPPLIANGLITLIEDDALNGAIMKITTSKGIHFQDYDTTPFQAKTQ
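20 nM HPGD preincubated 15 min at room temperature with compound in 50 mM Tris-HCl pH 8, 0.01% Tween 20. Started with 1 mM NAD+ and 30 uM prostaglandin E2; NADH fluorescence (360/450 nm) read 5 times over 30-s intervals, last minus first.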
The depositor's hits bear a star; ? = inconclusive; . = no result shown; [ ] = remark or other dose. Only some compounds are listed: those with a hit (about 11% of all), similar ones and a draw of the others. Unless noted, calls come from the whole dose curve; as a rule, active = well fitted curve in the direction sought with a large enough effect; inconclusive = small, poorly fitted or top-dose-only effect, or another doubt; inactive = no such curve, though single readings can be large; an effect the other way counts as inactive or inconclusive.

SMILES | PNC assembly inh | HTT aggregate | CBFb-RUNX1 inh | ALDH1A1 block | HTT cytoprotect | HPGD block
CC1Cc2ccccc2N1C(=O)COC(=O)C1(c2ccccc2F)CCCC1 (configuration not stated) | -90* | -6% | 19% | -2% | 11%[10 µM] | -3%
Cc1cc(NS(=O)(=O)c2ccccc2)c(C)c(Cl)c1O | ? | -5% | 3% | -8% | -16% | -17%
COc1ccc2[nH]cc(CCNc3ccnc(-c4ccc(C(=O)N(C)C)cc4)n3)c2c1 | . | . | . | 11% | -107% | .
CC1(C)Cc2c(sc3[nH]c(=S)n(Cc4ccccc4)c(=O)c23)CO1 | 36 | 18µM* | -7% | -4% | -60% | -22%
CC(C)c1cccc2nc3c(c([Si](C)(C)C)c12)Cn1c-3cccc1=O | . | . | ? | ? | -31% | ?
O=[N+]([O-])c1ccc(/C=N/Nc2nc(N3CCCCC3)nc(N3CCCCC3)n2)cc1 | . | 1%[9.22 µM] | -4% | ? | 12%[10 µM] | .
Cc1ccc2c(c1)c(N=NC(N)=S)c(O)n2Cc1ccccc1 | 20 | 19% | -14% | 0.63µM* | 31%[10 µM] | -6%
CC(C)[C@H](NC(=O)[C@@H](Cc1c[nH]c2ccccc12)NC(=O)[C@H](Cc1ccc(O)cc1)NC(=O)[C@@H](N)CC(=O)O)C(=O)N[C@H](Cc1c[nH]c2ccccc12)C(=O)N[C@H](Cc1c[nH]c2ccccc12)C(=O)N[C@@H](CCCCN)C(N)=O | . | . | 8% | . | . | .
O=C(CC(=O)c1cc(Cl)ccc1O)c1ccccc1 | ? | 11µM* | 9% | 11% | 4%[10 µM] | 25µM*
Cc1cnc(CNc2nc(-c3ccccc3C(F)(F)F)nc3ccccc23)cn1 | . | . | . | ? | -13% | .
CC(=O)N1CCCc2cc(S(=O)(=O)NC(C(=O)NC(C)c3ccccc3)C(C)C)ccc21 (configuration not stated) | ? | 12% | -4% | 3.2µM* | -141% | -4%
COc1ccccc1-c1nc(-c2ccc(C)nc2OC)no1 | -98* | -7% | 2% | ? | -21% | -17%
CN1CCN(S(=O)(=O)c2ccc(NC(=S)NC(=O)c3ccc(Cl)cc3)cc2)CC1 | 8 | 32% | 0% | -10% | -41% | .
C[C@H]1CC[C@H]2C(=O)N3[C@H](c4ccccc4Br)[C@@H](C)CC[C@H]3C(=O)N2[C@@H]1c1ccccc1Br | 17 | ? | 2%[2.36 µM] | ? | . | -7%
CCC(=O)Nc1cccc(NC(=O)c2ccccc2Br)c1 | -10 | -15% | 2% | -6% | -2%[10 µM] | -20%
Cc1[nH]c2ccccc2c1SCCNC(=O)c1ccc(Br)o1 | ? | 25µM* | -5% | -2% | -20%[10 µM] | 14µM*
O=C(CN1C(=O)NC2(CCSC2)C1=O)N1CCN(c2ccc(F)cc2)CC1 (configuration not stated) | -21 | -9% | 1% | 20µM* | -6%[0.074 µM] | -3%
Cc1ccc(S(=O)(=O)NCl)cc1 | . | 3% | . | . | -11% | .
CCCc1nc2oc3c(OC)ncnc3c2c2c1COC(C)(C)C2 | -29 | -5% | 0% | 0.89µM* | -5% | -15%
Cc1nc2ccccn2c1C(=O)OCC#N | . | -33%[9.22 µM] | -2% | 16µM* | -14%[10 µM] | .
O=C(OCC(=O)N1CCN(c2ccccc2)CC1)c1ccccn1 | -6 | 16% | -1% | 0% | 15% | -2%
S=c1[nH]c2ccc(Cl)cc2[nH]1 | 5 | 19% | 1% | 8.9µM* | 18%[10 µM] | 10µM*
CC[C@H](C)[C@H](NC(=O)[C@H](CCC(=O)O)NC(=O)CNC(=O)[C@H](CCCCN)NC(=O)[C@H](CCC(=O)O)NC(=O)[C@H](CCSC)NC(=O)[C@H](CCSC)NC(=O)[C@H](CCSC)NC(=O)[C@H](CCC(=O)O)NC(=O)CNC(=O)[C@H](CO)NC(=O)[C@H](CO)NC(=O)[C@H](CO)NC(=O)[C@@H](N)CC(N)=O)C(=O)N[C@@H](CCCCN)C(=O)O | . | . | 12% | . | . | .
COc1ccc([C@@H]2[C@@H](O)[C@H](O)[C@@H](C)N2C)cc1OC | . | . | -10% | -3% | -15% | -4%
CN1CCN(c2cc(-c3ccoc3)ncn2)CC1 | . | . | . | ? | 19% | .
Oc1[nH]c2c(Cl)cc(Cl)cc2c1N=NC(=S)NCC1CCCO1 (configuration not stated) | 23 | ? | -4% | 0.45µM* | -47%[10 µM] | -10%
O=C(O)c1cccc(NC2=C(Cl)C(=O)c3ccccc3C2=O)c1 | . | ? | -13% | 32µM* | . | .
CCCCNc1nc(C)nc2c1nc(-c1ccccc1)n2CCCN(C)C | . | . | 7% | ? | -2% | ?
COc1ccc(C(=O)C[n+]2cc(-c3ccc(OC)cc3)n3c2CCCC3)cc1 | . | 10µM* | -5% | -2% | 3%[10 µM] | .
